Assay outcomes (PubChem)
HP1b chromo inh: HP1-beta chromodomain-methylated histone interaction inhibition | AlphaScreen HP1-beta / biotin-H3K9me3 peptide binding | Potency, µM (top dose mostly 114 µM), without a hit: at the top dose activity change, negative = inhibition, actives largely listed as inhibitors | hit rate 0.56% among 390,000 | AID 540317; also: nearly all actives have a fitted effect of over 70% in size
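Compound inhibition of the preformed complex between 50 nM HP1-beta and 50 nM biotinylated H3K9me3 peptide was read by AlphaScreen. Buffer was PBS pH 7.4 with 0.01% Tween-20. Incubations ran 30 min at room temperature, with 10 ug/mL donor/acceptor beads.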
G9a block: inhibitors of human histone lysine methyltransferase G9a. Q96KQ7. G9a H3K9 monomethylation, AlphaScreen, 2 h. Potency, µM (highest dose often 102 µM), without a hit: at the top dose activity, negative = inhibition, actives largely listed as inhibitors. hit rate 8.8% among 350,000. AID 504332; also: % is scaled to controls: 0 for no effect and ±100 for the full control effect; nearly all actives have a fitted effect of over 75% in size
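Step 1: enzyme (final 20 nM) with compound, 15 min RT. Step 2: substrate peptide 500 nM and SAM 20 uM, 2 h RT. Step 3: anti-H3K9me1 antibody and AlphaScreen beads, 10 min, then plate read.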
JMJD2A Tudor inh: JMJD2A Tudor domain (human) inhibition | O75164 | AlphaScreen JMJD2A-Tudor / H3K4me3 peptide binding | Potency, µM (series often up to 114 µM), for inactives: top-dose activity change, negative = inhibition, actives largely listed as inhibitors | hit rate 4.4% among 390,000 | AID 504339; also: % is scaled to controls: 0 for no effect and ±100 for the full control effect; nearly all actives have a fitted effect of over 50% in size
Target sequence (O75164 whole entry, looked up, the tested form may be a part): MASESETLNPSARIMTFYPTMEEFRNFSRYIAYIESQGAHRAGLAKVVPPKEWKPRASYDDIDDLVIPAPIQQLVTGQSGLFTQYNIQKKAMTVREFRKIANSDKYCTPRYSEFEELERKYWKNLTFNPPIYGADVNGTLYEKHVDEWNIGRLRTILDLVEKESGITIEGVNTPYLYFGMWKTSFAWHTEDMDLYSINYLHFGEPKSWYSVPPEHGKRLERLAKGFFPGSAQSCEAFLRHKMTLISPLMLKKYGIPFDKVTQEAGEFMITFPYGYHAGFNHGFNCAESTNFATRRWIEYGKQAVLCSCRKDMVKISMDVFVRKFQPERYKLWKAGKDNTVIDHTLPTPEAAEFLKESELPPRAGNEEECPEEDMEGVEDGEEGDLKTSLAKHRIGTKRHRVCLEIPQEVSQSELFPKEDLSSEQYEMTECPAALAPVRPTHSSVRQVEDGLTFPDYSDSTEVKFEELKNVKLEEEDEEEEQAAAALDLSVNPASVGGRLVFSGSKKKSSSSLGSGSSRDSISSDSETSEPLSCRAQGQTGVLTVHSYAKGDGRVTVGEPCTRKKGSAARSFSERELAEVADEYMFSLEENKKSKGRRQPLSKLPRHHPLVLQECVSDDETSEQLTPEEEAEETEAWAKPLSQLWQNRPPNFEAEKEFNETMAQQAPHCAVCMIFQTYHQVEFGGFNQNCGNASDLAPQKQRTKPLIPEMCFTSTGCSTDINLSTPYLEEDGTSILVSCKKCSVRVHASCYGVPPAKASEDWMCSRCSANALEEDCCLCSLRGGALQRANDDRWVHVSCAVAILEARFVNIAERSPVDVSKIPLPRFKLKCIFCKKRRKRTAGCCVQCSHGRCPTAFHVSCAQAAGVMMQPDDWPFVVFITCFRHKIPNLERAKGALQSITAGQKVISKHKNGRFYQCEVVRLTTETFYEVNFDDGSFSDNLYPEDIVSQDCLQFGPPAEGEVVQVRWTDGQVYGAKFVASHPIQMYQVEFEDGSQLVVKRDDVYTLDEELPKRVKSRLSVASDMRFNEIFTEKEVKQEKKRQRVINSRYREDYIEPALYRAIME
GLS inh: glutaminase GLS (human) inhibition; hit rate 0.21% among 410,000; AID 624170; O94925; Potency, µM (series often up to 45.5 µM), for the others: top-dose activity change, negative = inhibition, actives largely listed as inhibitors; GLS enzymatic activity, qHTS titration; also: % is scaled to controls: 0 for no effect and ±100 for the full control effect
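Two-point fluorescence kinetic (t0, 30 min RT) for hKGA; glutamate detected via glutamate oxidase–HRP–Amplex Red. Substrate: 1 mM L-glutamine solution; buffer 45 mM KH2PO4, pH 8.2.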
BAZ2B inh: inhibitors of human BAZ2B bromodomain | Q9UIF8 | AlphaScreen BAZ2B-H3K14Ac peptide displacement | Potency, µM (top dose mostly 114 µM), for the others: at the highest dose activity change, negative = inhibition, actives largely listed as inhibitors | hit rate 4.4% among 360,000 | AID 504333; also: % is scaled to controls: 0 for no effect and ±100 for the full control effect; nearly all actives have a fitted effect of over 60% in size
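Multi-concentration screen (max 110 uM) measuring displacement of acetylated histone H3 peptide from BAZ2B by AlphaScreen, using 50 nM protein, 50 nM peptide and 10 ug/mL streptavidin donor plus Ni-chelate acceptor beads.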
The depositor's hits bear a star; ? = inconclusive; . = not tested or not shown; ! = a repeat was not active; [ ] = another dose, or the depositor's remark. Compounds with a hit are over-represented: about 10% of the library has one in this group of screens. Calls follow the shape of the dose curve; as a rule, active = well fitted curve in the direction sought with a large enough effect; inconclusive = small, poorly fitted or top-dose-only effect, or another doubt; inactive = no such curve, though single readings can be large; an effect the other way counts as inactive or inconclusive. Potency is read from the fitted curve at half-maximal effect.

SMILES	HP1b chromo inh	G9a block	JMJD2A Tudor inh	GLS inh	BAZ2B inh
Cc1[nH]c2ccccc2c1SCCNC(=O)c1ccc(F)cc1	14%	-3%[59 µM]	?	-1%	-23%
Cc1ccc(NC(=O)N2CCc3c(sc4c3CCCC4)C2c2ccccc2)cc1F (stereo not drawn)	24%	-2%[12.7 µM]	-6%	-1%	-38%
O=C(CSc1nc2cc(C(=O)NC3CCCC3)ccc2c(=O)n1CC1CCCO1)c1cccc(Cl)c1 (stereo not drawn)	18%	?	-15%	-7%	-10%
O=C(O)c1cccc(-n2cccc2C=C2C(=O)c3ccccc3C2=O)c1	-8%	50µM*	?	-10%	?
Cc1nc(N/N=C/c2cccc(F)c2)cc(N2CCOCC2)n1	24%	-5%	-18%	-15%	2%
CCOC(=O)NC1(NC(C)C)Oc2ccccc2O1	-24%	10µM*	7%[11.4 µM]	55%	7%
O=C(O)CNC(=O)CC1S/C(=N/N=C/c2ccccc2O)NC1=O (stereo not drawn)	14%	8%	?	-17%	50µM*
c1ccc2[nH]c(CN3CCOCC3)nc2c1	13%	14%[59 µM]	-13%	-13%	-28%
COc1ccc(CNC(=O)c2ccc3c(c2)NC(=O)C(CS(=O)(=O)Cc2ccccc2Cl)N3)cc1 (stereo not drawn)	-8%	11µM*	-30%	2%	8%[57.1 µM]
COc1ccc(N2CC(C)Cn3c2nc2c3c(=O)n(CCc3ccccc3)c(=O)n2C)cc1 (stereo not drawn)	25%	3.2µM*	-3%	16%	0%
CCOC(=O)CSC1=Nc2ccccc2C2=NC(CCC(=O)NCc3ccccc3)C(=O)N12 (stereo not drawn)	21%	8%[59 µM]	-11%	36%	1%
C/C=C/c1ccc(O)c(OC)c1	?	10µM*!	-31%	22%	?
O=C1CCc2cc(S(=O)(=O)Nc3ccc4ccccc4c3)ccc2N1	.	.	-22%	.	.
COc1ccc(CN2CCN(Cc3cccc(Oc4ccccc4)c3)CC2)c(OC)c1OC	25µM*	45µM*	4µM*	-7%	20µM*
CC(=O)NCC(=O)OC(C)C(=O)Nc1ccc(C(C)=O)cc1 (stereo not drawn)	57%	20%[59 µM]	-20%[57.1 µM]	2%	-3%
COc1cccc(CSc2nc3n(n2)C(c2cccs2)C(C(=O)Nc2ccccc2C)=C(C)N3)c1 (stereo not drawn)	6%	5%[59 µM]	-15%	21%	1%
CCOC(=O)c1sc(N)nc1C(C)(C)C	0%	16µM*	-6%[11.4 µM]	-6%	9%
CC(C)c1ccc(NC2CCCN(C(=O)c3cccnc3)C2)cc1 (stereo not drawn)	16%	79µM*	-27%	-5%	-23%
c1ccc2c(c1)ncn2CCn1cnc2ccccc21	53%	9%[59 µM]	12%[57.1 µM]	-3%	13%
Clc1ccc(-c2csc3ncnc(Cl)c23)cc1	45%[57 µM]	-5%[59 µM]	7%	2%	3%
Cc1c(C(=O)Nc2cc(F)ccc2F)sc2nc(-c3ccc(F)cc3)cn12	22%[57 µM]	27%[59 µM]	-17%	-2%	8%
COc1ccccc1NS(=O)(=O)c1cccc(C(=O)N/N=C/c2ccc(NC(C)=O)cc2)c1	15%	11%[12.7 µM]	-12%	7%	-18%
O=C(Nc1ccc(Cl)cc1Cl)c1cc(S(=O)(=O)NCc2ccc3c(c2)OCO3)ccc1F	22%	6%[59 µM]	-19%	3%	1%
O=S(=O)(c1ccccc1)N1CCN(Cc2cccc(Cl)c2)CC1	-54%	?	8.9µM*	-9%	32µM*
N#C/C(=N\Nc1ccc(Cl)cc1)C(N)=S	-31%	.	?	18%	?
SMILES	HP1b chromo inh	G9a block	JMJD2A Tudor inh	GLS inh	BAZ2B inh
CCN(CCCn1c(=S)[nH]c2ncccc2c1=O)c1ccccc1	9%	1%	-25%	25%	-31%
OC[C@@H]1CN(Cc2ccc3c(c2)OCO3)C[C@H](n2cnc3c(N4CCN(c5ccccc5)CC4)ncnc32)O1	.	.	.	17%	.
Cc1ccc(/C(O)=C2\C(=O)C(=O)N(C)C2c2ccc([N+](=O)[O-])cc2)cc1 (stereo not drawn)	30%	8%[0.501 µM]	-7%	11%	-21%
CC(=O)Nc1ccc(Nc2cc(C)nc3c(-c4ccccc4)cnn23)cc1	60%	88%	8%	21%	16%
O=C(OCC(=O)c1ccc(Cl)cc1Cl)c1ccccn1	28%	.	40µM*	0%	.
Cc1[nH]c2c(Cl)cccc2c1CCNC(=O)C1CCCCC1C(=O)OCC(F)(F)F (stereo not drawn)	2%	71µM*	-26%	-3%	-33%
CC(/C=C1\SC(=S)N(NC(=O)c2ccncc2)C1=O)=C\c1ccccc1	-14%	?	?	2%	?
CN(CCO)C1=NS(=O)(=O)c2cc([N+](=O)[O-])ccc21	28%	79µM*	-1%	-2%	0%
CCOC(=O)C1(CCOc2ccccc2)CCN(Cc2ccc(O)c(OCC)c2)CC1	13%	79µM*	?	-3%	0%
Oc1ccc(N2CCN(Cc3nc4ccccc4[nH]3)CC2)cc1	?	11µM*	50µM*	9%	-35%
O=c1[nH]c2ccccc2nc1/C=C/c1ccc(Cl)cc1	8%	-5%	10µM*	?	-3%
CSC1=N/C(=C\c2ccc(C)cc2)C(=O)S1	113%	55%[12.7 µM]	38%	1%	39%
C=CCn1c(CCc2cc(C(C)(C)C)c(O)c(C(C)(C)C)c2)n[nH]c1=S	-15%	2µM*	?	0%	-29%
O=C(Nc1ncn[nH]1)c1ccccc1Br	40%	-5%[59 µM]	-3%	-2%	-1%
CC[C@H](CO)Oc1cc(NCc2ccc(Cl)c(Cl)c2)c2ncn(C(C)C)c2c1	-15%	.	32µM*	23%	.
CCCCCc1cc(=O)oc2c(C(CCN3CCCC(C)C3)c3ccc(N(C)C)cc3)c(OC)cc(OC)c12 (stereo not drawn)	25µM*	-8%[12.7 µM]	25µM*	6%	11µM*
C(=C\c1ccco1)/c1nc2ccccc2[nH]1	-9%	.	-18%	0%	?
Cc1c(C(=O)OCC(=O)NCc2ccco2)cccc1[N+](=O)[O-]	-14%	-38%[59 µM]	?	-13%	50µM*
CCOc1cc(C(N)=O)cc(Cl)c1OCc1ccccc1	24%	-7%[59 µM]	-12%	-2%	?
CC1CCc2cc(F)cc3c2N1C(=O)C(C(=O)Nc1cnccn1)C3=O (stereo not drawn)	-17%	.	-18%	.	.
